Assay results as given in the supplement of paper PMC6555819.

Each sequence was assayed on RXRa homodimer (NR concentration 180 nM) (assay: PBM binding z-score (relative to random genomic background probes); higher = stronger binding; sequences stand for … in GC…GCGATTGACAGCGTAGAATGAAGG).
Summary of the method: (§1)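 Random background probes are the reference for binding z-scores. These scores derive from regression-normalized fluorescence on custom Agilent 4×180K protein-binding microarrays incubated 1 h with ligand-free nuclear receptor dimers. Binding was detected with antibodies against each partner (one per run).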
CCTACAGGGTCAGCTAGGCCAGAGTAGGGACGGC was tested, and the PBM binding z-score was 4.59.
GTATCAAGGTGAATAGGTCGTTGATGAGTAGGCG was tested, and the PBM binding z-score was 1.81.
In the case of TATACAGGGTCAAAGGCCGGAGTACGAATGTCGA, the PBM binding z-score is reported as 6.66.
CCTCGGAGGACAGAACGTCAGAGCTGTCCGCTTT was tested, and the PBM binding z-score was -1.12.
With ATCTCTAGGTAAGACCCAGTTCAGTGAAGAACGC the PBM binding z-score was 0.283.
With ACTTACGGGTCAACGAGGGTATAGCACGCGTATA the PBM binding z-score was 5.63.
TAGCGTAGGTCAGATCGGGCCAGTATACGCTATA gave a PBM binding z-score of 1.83.
With GCTTACGGGTAAAAGGTTATAGCATGAATAGAAT the PBM binding z-score was 3.38.
TCTATTAGTTGACGGGCAACCGACGAGTCCGTTT was tested, and the PBM binding z-score was 0.417.
For CCCAGCAGGCCAGGGTCACTCAAGCATTTCGCTT, the PBM binding z-score was 3.26.
Sequence CGTCCCAGGTCAGAGAGGTCAGTGAATGCCGAGT has a PBM binding z-score of 4.33.
Work on ACTAGCAAGCCAAGGGTCACTCAAGATTAGTCCG yielded a PBM binding z-score of 3.69.
Sequence CAGACTGGGGCATAAGGTTACCATAAGCCAGCCC has a PBM binding z-score of 1.6.
Sequence AGAACGAGGGCTATGAGTTGATAGCACGGGTGGC has a PBM binding z-score of 0.416.
For GCTTGTAGATCAAGGTTAAGATAGACTAAGCTAA, the PBM binding z-score was 1.04.
For CCTAGCAGGCCAGGGTCACTCAAGCATTTCGCTT, the PBM binding z-score was 3.9.
For ATCTCTAGGCAAAAGTTCAGTGAATCCCGAGGAT, the PBM binding z-score was 1.02.
With ATCTCTAGGTAAAGATAGTTCAGAGAATGCAAAT the PBM binding z-score was 0.482.
For CAAACTAGGTCACGGAAGGTCAAAGTCGAATGAC, the PBM binding z-score was 7.3.
ATATGTAGGTTACGGGTCATTCAGGTTGGTTCGC was tested, and the PBM binding z-score was 4.31.
For ATCTCTAGCTAACAAGTTCAGTGAAAGAGAGGAC, the PBM binding z-score was 0.529.
ACAGACAGGTGAGTTAAGGTAACTCAGCTGGACG gave a PBM binding z-score of 0.374.
For CAAACTAGTTCAAAGGTCAAAGTCGAGCCAACCA, the PBM binding z-score was 9.59.
Sequence ACTTACGGGTCAACGAGCTTATAGCACGCGTATA has a PBM binding z-score of 6.14.
Sequence CCGACTGGGGCATAAGGTTAGCATAAGCCAGCCC has a PBM binding z-score of 0.224.
For CCGACTGGGGCATAAGGTTACCATGAGCCAGCCC, the PBM binding z-score was 1.32.
Sequence ATATGTAGATTATCGGGTCATTCAGTTTGCGCAT has a PBM binding z-score of 2.45.
For GATACAGGGTCAAGGCCCGAGTACGCGTATTGAT, the PBM binding z-score was 5.69.
Work on ACTAGGAGGCCAAGTTTGGGTCACTCAAACAAAG yielded a PBM binding z-score of 1.08.
For GCTCGGAGGACAACGTCAGAGCTTTGTCCGTAGA, the PBM binding z-score was -0.87.
Sequence TTAGCAAGGTGAAAGGTCGTTGATGCACGCCTTG has a PBM binding z-score of 5.52.
For ATCGAAATGTCGACGAGGTGAGTATACACCGTTT, the PBM binding z-score was 0.492.
For CGTCCAAGGTGAGAGAGGTCAGTGAATGCCGAGT, the PBM binding z-score was 2.89.
Work on CCTGCTAGGTCAATCGTCAGCTAAAGCAGCTCGC yielded a PBM binding z-score of 2.15.
For GCTTGTAGGTCAAGGTTAAGAAAGACTAAGCTAA, the PBM binding z-score was 4.8.
TCTGCTAGGTGAACGATGGTCAGCTAATCTGCTA gave a PBM binding z-score of 0.0585.
For CGAACTAGGTCATTGACTGGACAGTGAATAGTAA, the PBM binding z-score was 2.58.
In the case of TCCTATAGGTAAAGGTGAAAGTCGAACGATATGA, the PBM binding z-score is reported as 1.98.
Sequence CCAGACAGGTGGGAAGGTAACTCAGCCTCGATTA has a PBM binding z-score of -0.186.
With CCTACTGGGCCATTCAGAGGTCATAGATCATATG the PBM binding z-score was 3.98.

The sequences below were run on THRa:RXRa (NR concentration 90 nM, RXRa partner concentration 90 nM) in the same assay as above.
Summary of the method: as §1
Work on CCTACAGGGTCAGCTAGGCCAGAGTAGGGACGGC yielded a PBM binding z-score of 3.02.
GTATCAAGGTGAATAGGTCGTTGATGAGTAGGCG gave a PBM binding z-score of 2.29.
For TATACAGGGTCAAAGGCCGGAGTACGAATGTCGA, the PBM binding z-score was 3.34.
CCTCGGAGGACAGAACGTCAGAGCTGTCCGCTTT gave a PBM binding z-score of -0.532.
With ATCTCTAGGTAAGACCCAGTTCAGTGAAGAACGC the PBM binding z-score was 0.738.
ACTTACGGGTCAACGAGGGTATAGCACGCGTATA was tested, and the PBM binding z-score was 3.42.
In the case of TAGCGTAGGTCAGATCGGGCCAGTATACGCTATA, the PBM binding z-score is reported as 3.93.
GCTTACGGGTAAAAGGTTATAGCATGAATAGAAT showed a PBM binding z-score of 1.64.
TCTATTAGTTGACGGGCAACCGACGAGTCCGTTT showed a PBM binding z-score of -0.223.
In the case of CCCAGCAGGCCAGGGTCACTCAAGCATTTCGCTT, the PBM binding z-score is reported as 2.81.
CGTCCCAGGTCAGAGAGGTCAGTGAATGCCGAGT gave a PBM binding z-score of 4.24.
Work on ACTAGCAAGCCAAGGGTCACTCAAGATTAGTCCG yielded a PBM binding z-score of 2.51.
In the case of CAGACTGGGGCATAAGGTTACCATAAGCCAGCCC, the PBM binding z-score is reported as 2.
AGAACGAGGGCTATGAGTTGATAGCACGGGTGGC was tested, and the PBM binding z-score was -0.476.
GCTTGTAGATCAAGGTTAAGATAGACTAAGCTAA showed a PBM binding z-score of 1.21.
Work on CCTAGCAGGCCAGGGTCACTCAAGCATTTCGCTT yielded a PBM binding z-score of 2.92.
ATCTCTAGGCAAAAGTTCAGTGAATCCCGAGGAT gave a PBM binding z-score of 0.622.
ATCTCTAGGTAAAGATAGTTCAGAGAATGCAAAT was tested, and the PBM binding z-score was 0.724.
CAAACTAGGTCACGGAAGGTCAAAGTCGAATGAC was tested, and the PBM binding z-score was 5.24.
With ATATGTAGGTTACGGGTCATTCAGGTTGGTTCGC the PBM binding z-score was 3.15.
ATCTCTAGCTAACAAGTTCAGTGAAAGAGAGGAC gave a PBM binding z-score of 1.
With ACAGACAGGTGAGTTAAGGTAACTCAGCTGGACG the PBM binding z-score was 4.35.
CAAACTAGTTCAAAGGTCAAAGTCGAGCCAACCA was tested, and the PBM binding z-score was 4.16.
Sequence ACTTACGGGTCAACGAGCTTATAGCACGCGTATA has a PBM binding z-score of 2.46.
With CCGACTGGGGCATAAGGTTAGCATAAGCCAGCCC the PBM binding z-score was 1.01.
CCGACTGGGGCATAAGGTTACCATGAGCCAGCCC was tested, and the PBM binding z-score was 2.05.
ATATGTAGATTATCGGGTCATTCAGTTTGCGCAT showed a PBM binding z-score of 3.14.
GATACAGGGTCAAGGCCCGAGTACGCGTATTGAT gave a PBM binding z-score of 3.47.
Sequence ACTAGGAGGCCAAGTTTGGGTCACTCAAACAAAG has a PBM binding z-score of 2.74.
GCTCGGAGGACAACGTCAGAGCTTTGTCCGTAGA was tested, and the PBM binding z-score was 0.242.
Sequence TTAGCAAGGTGAAAGGTCGTTGATGCACGCCTTG has a PBM binding z-score of 3.02.
ATCGAAATGTCGACGAGGTGAGTATACACCGTTT showed a PBM binding z-score of 1.43.
CGTCCAAGGTGAGAGAGGTCAGTGAATGCCGAGT gave a PBM binding z-score of 3.33.
With CCTGCTAGGTCAATCGTCAGCTAAAGCAGCTCGC the PBM binding z-score was 2.11.
For GCTTGTAGGTCAAGGTTAAGAAAGACTAAGCTAA, the PBM binding z-score was 2.91.
For TCTGCTAGGTGAACGATGGTCAGCTAATCTGCTA, the PBM binding z-score was 0.529.
For CGAACTAGGTCATTGACTGGACAGTGAATAGTAA, the PBM binding z-score was 2.25.
Work on TCCTATAGGTAAAGGTGAAAGTCGAACGATATGA yielded a PBM binding z-score of 1.26.
With CCAGACAGGTGGGAAGGTAACTCAGCCTCGATTA the PBM binding z-score was -0.392.
With CCTACTGGGCCATTCAGAGGTCATAGATCATATG the PBM binding z-score was 3.27.
